# Bioassay records as filed in PubChem BioAssay.
# Dicer processing – blocks human Dicer maturation of pre-miR-21; cat-ELCCA pre-miR-21 Dicer processing, chemiluminescence; stronger effect = higher value; z-score at 25 µM; actives 6% (n = 47,000); AID 1347074; in the data active = z-score above about 3, passing the limit was not always enough;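 also: plate controls were vehicle for no effect and no enzyme for full effect; higher signal means more uncleaved substrate so more Dicer inhibition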
# Target sequence (Q9UPY3 whole entry, looked up): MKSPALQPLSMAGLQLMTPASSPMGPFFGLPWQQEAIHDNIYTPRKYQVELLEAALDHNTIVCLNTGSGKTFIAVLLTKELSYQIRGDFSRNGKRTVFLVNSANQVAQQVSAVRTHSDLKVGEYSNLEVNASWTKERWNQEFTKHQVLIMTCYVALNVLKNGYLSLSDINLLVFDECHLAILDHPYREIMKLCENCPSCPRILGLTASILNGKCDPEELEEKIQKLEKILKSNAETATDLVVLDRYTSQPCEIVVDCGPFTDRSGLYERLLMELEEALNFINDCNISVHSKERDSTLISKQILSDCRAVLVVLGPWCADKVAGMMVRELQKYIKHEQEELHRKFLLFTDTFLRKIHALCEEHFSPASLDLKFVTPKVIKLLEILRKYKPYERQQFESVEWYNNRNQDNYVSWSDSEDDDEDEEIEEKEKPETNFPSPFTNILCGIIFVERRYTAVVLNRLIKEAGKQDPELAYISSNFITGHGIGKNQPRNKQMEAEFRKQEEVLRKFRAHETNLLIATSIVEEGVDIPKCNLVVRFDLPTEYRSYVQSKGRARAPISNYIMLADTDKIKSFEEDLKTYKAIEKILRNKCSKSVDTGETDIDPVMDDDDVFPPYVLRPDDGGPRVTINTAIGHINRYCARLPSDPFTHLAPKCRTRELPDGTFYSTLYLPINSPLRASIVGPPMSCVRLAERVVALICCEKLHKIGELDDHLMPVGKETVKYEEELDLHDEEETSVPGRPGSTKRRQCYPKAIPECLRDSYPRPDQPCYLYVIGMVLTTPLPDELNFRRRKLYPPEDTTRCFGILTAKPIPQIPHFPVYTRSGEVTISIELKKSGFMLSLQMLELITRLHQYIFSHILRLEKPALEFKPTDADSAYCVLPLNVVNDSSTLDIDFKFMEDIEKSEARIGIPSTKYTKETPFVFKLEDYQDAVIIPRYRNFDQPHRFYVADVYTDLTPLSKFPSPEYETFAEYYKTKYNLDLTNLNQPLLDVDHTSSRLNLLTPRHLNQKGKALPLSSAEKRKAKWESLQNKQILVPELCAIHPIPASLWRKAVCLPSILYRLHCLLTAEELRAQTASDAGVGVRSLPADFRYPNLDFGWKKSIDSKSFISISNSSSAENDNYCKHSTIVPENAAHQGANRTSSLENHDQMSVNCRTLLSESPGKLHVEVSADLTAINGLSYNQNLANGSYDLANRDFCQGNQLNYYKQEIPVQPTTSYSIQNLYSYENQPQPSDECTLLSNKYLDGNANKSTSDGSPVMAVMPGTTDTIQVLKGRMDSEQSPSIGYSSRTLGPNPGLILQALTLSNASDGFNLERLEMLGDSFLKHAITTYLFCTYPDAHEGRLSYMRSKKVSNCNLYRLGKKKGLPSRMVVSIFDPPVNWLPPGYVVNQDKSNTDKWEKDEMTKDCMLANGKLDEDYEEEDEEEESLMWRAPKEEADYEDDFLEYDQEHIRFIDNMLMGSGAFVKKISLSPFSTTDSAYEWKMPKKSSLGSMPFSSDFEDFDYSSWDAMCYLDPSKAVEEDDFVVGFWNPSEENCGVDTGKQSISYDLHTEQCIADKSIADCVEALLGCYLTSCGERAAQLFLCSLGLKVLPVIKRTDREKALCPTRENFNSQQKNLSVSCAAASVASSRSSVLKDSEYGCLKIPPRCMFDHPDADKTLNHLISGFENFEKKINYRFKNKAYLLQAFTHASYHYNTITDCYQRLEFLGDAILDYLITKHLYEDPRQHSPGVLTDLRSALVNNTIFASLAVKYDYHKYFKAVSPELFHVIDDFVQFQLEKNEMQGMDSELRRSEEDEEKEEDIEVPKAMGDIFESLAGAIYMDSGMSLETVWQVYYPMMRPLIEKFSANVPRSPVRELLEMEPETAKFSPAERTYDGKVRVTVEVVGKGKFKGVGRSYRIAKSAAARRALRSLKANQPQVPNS
# An asterisk follows results filed as active; ! = repeats disagree. The full list was thinned out, with hits kept by preference.
SMILES,Dicer processing
CCC12CN3CC(CC)(CN(C1)C3c1ccccc1)C2=O (configuration not stated),5.5*
Cn1c(=O)c2c(nc(Oc3ccc(F)cc3Cl)n2C)n(C)c1=O,2.9
Cc1cc(C)nc(SCC(=O)c2cccs2)n1,2.4
CCc1nc2ccccc2n2cc3c(=O)n(C)c(=O)n(C)c3c12,0.3
O=C(c1ccccc1)c1c(O)c(-c2ccccc2)c(=O)n(-c2ccccc2)c1-c1ccccc1,-0.06
Cn1c2c(c(=O)[nH]c1=O)C(c1ccsc1)C1=C(N2)c2ccccc2C1=O (configuration not stated),-2.9
COc1ccc(NC(=O)c2cnn3c2NC(c2ccco2)CC3C(F)(F)F)c(OC)c1 (configuration not stated),3
COc1ccccc1CNc1ncc(-c2cccc(Br)c2)n1C,-0.18
Cn1nc(C(F)(F)F)c2cc(-c3nc(-c4ccc(C(F)(F)F)cc4)no3)sc21,-0.86
CCC(C)OC(=O)C1=C(C)NC2=C(C(=O)CC(c3ccccc3)C2)C1c1ccc(N(C)C)cc1 (configuration not stated),3.3*
O=C1NC(=S)/C(=C/c2ccccc2O)S1,-1.5
Oc1ccc(O)c(Sc2nnnn2-c2ccccc2)c1,3.2*
O=C(Nc1ccncc1)C1c2ccccc2Oc2ccccc21,-1.1
CO[C@@]1(NC(=O)[C@H](C(=O)O)c2ccc(O)cc2)C(=O)N2C(C(=O)O)=C(CSc3nnnn3C)CO[C@@H]21,0.28
CCOC(=O)CSc1ncnc2sc3c(c12)CCC(C)C3 (configuration not stated),1.1
O=C(NNC(=O)c1cc(Cl)cc(Cl)c1)NC(=O)c1ccccc1Cl,0.69
CS(=O)(=O)NCCc1ccc(S(N)(=O)=O)cc1,6.9*
CCCNS(=O)(=O)c1ccc(C)c(-c2nnc3c4ccccc4c(C)nn23)c1,4.3*
O=C(/C=C/Sc1ccc(Cl)cc1)c1cccc2ccccc12,-1.3
CCOC(=O)C1(C)C=C(Nc2ccc(OC)cc2)C(=O)N1c1ccc(OC)cc1 (configuration not stated),0.34
CCCCC#Cc1cncc(-c2n[nH]c(=S)n2C)c1,-1.6
COc1nc(-c2ccc(C)cc2)ccc1-c1noc(-c2cccnc2)n1,3.5*
COc1ccc(Br)cc1C1Nc2c(C)cccc2-c2cc(C)nn21 (configuration not stated),2.9
Cn1c(-c2ccc(Br)cc2)cnc1NCc1cccc(F)c1,2.5
CCCCCC(=O)n1c2ccc(F)cc2c2nc3ccccc3nc21,-0.53
SMILES,Dicer processing
C=CCN1C(=O)C(O)(CC(=O)c2ccc3c(c2)OCCO3)c2ccccc21 (configuration not stated),0.54
O=C(Cn1c(=O)oc2ccccc21)Nc1nnc(SCC(=O)N2CCOCC2)s1,3.2*
CSc1ssc(=Nc2ccc(C)c(Cl)c2)c1-c1ccccc1,-0.32
Cc1cc(Nc2nnc(-c3cccnc3Oc3ccccc3)s2)ccc1Br,0.06
COc1ccc(C(=O)CSc2n[nH]c(-c3ccco3)n2)cc1C,5.6*
C#CC(O)(c1ccc(OC)cc1)c1ccccc1F (configuration not stated),4.1*
O=C(Nc1nc(-c2ccccc2)cs1)C1CC1,6.7
Cc1ccc(S(=O)(=O)NC2=NCN(Cc3cccnc3)CN2)cc1,4.5*
COc1ccc(-c2csc(S(C)=O)c2C#N)cc1 (configuration not stated),0.1
Cc1ccc(C)c(Nc2n[nH]c(=S)s2)c1,4.6*
COC(=O)c1ccc(C(F)(F)C(F)(F)c2ccc(C(=O)OC)cc2)cc1,0.5
CCCc1nn2c(=O)c(NC(=O)c3ccc(C)cc3)cnc2s1,-0.87
Cn1c(S(=O)(=O)Cc2ccc(Cl)cc2)nc2ccccc21,-0.41
CC(C)(C)SCCN=C(Nc1cccc(F)c1)c1cccc(Cl)c1,-2.9
CCN(CCS(=O)(=O)c1ccc(Cl)cc1)C(=O)Nc1ccccc1,3.3*
COc1ccc(-c2nc3n(n2)C(=O)CC(c2cccs2)S3)cc1 (configuration not stated),5.6*
CC(C)CN1C(=O)C(=O)/C(=C(\O)c2ccc(Cl)cc2)C1c1ccccn1 (configuration not stated),-0.62
COc1ccc(/C=C/c2nc(-c3ccccn3)no2)cc1OC,2.4
Nc1nccc(-c2cccc(Cl)c2F)n1,0.66
N#CC(C(=O)c1cccs1)=C1SCCS1,3.8*
CC(=O)c1ccc(SC(C)C)c([N+](=O)[O-])c1,-2.3
COc1ccc(C2/C(=C(\O)c3ccc(C)cc3)C(=O)C(=O)N2CCCN(C)C)cc1 (configuration not stated),2.5
O=S(=O)(Nc1ccc2c(c1)OCCO2)c1ccc(-c2ccno2)s1,-0.93
CSc1c(CC(=O)Nc2ccccc2)n(C)c2ccccc12,3.7*
O=[N+]([O-])c1ccc(-n2ccc(C(F)(F)F)n2)cc1,-0.28
SMILES,Dicer processing
CC(C)C1C(=O)CC(c2ccccc2)NC1c1ccccc1 (configuration not stated),0.45
CC1(C(=O)O)NC(c2ccc(O)cc2O)C2C(=O)N(c3ccc(Br)cc3)C(=O)C21 (configuration not stated),5*
COc1ccc(C2CC(=O)C3=C(C2)Nc2ccccc2NC3c2ccc(O)cc2)cc1 (configuration not stated),0.33
Cc1ccc2c(C)nc(Nc3ncc4c(n3)CC(c3ccco3)CC4=O)nc2c1 (configuration not stated),-0.25
Cn1c(CNc2nc3ccccc3n2CCN2CCOCC2)nc2ccccc21,-0.51
Cc1ccc(S(=O)(=O)N/N=C/c2ccc(Cl)c(Cl)c2)cc1,-0.62
O=S(=O)(NCc1ccncc1)c1ccc(Br)cc1,1.8
CCOC(=O)c1c(NC(=O)c2ccc3c(c2)OCO3)sc(C(=O)NC2CCCC2)c1C,-3.2
Cc1n(CC(O)COc2cccc(Cl)c2)c2ccccc2[n+]1C (configuration not stated),-1.3
Cc1ccc(CSc2n[nH]c(=O)n2-c2ccc(C(C)(C)C)cc2)cc1,-1
O=C(c1ccccc1)c1cccc(NC(=O)c2cccnc2Oc2ccccc2)c1,0.06
O=C(O)CSCC(=O)NCc1csc2ccc(Cl)cc12,-2.4
CC1CN(c2ccc(Oc3ccccc3)cc2)c2nc3c(c(=O)n(CC(=O)O)c(=O)n3C)n2C1 (configuration not stated),-0.19
O=[N+]([O-])c1ccc(C2OCCO2)s1,-0.62
COc1ccccc1OCC(=O)O,-0.03
O=C(Nc1ccc2c(c1)OCCO2)Nc1nnc(C2CC2)s1,2.1
CC(C)n1nnc2cc(C(=O)Nc3ccc(Cl)cc3)ccc21,-0.49
NNC(=S)Nc1cccc(Cl)c1Cl,4.3*
COC(=O)C1=C2C(=O)NCCN2C(C(=O)Nc2ccc(Cl)cc2)CC1=O (configuration not stated),-0.49
CC(C)c1ccc(C2/C(=C(/O)c3ccc(F)cc3)C(=O)C(=O)N2c2nncs2)cc1 (configuration not stated),0.58
NCc1ccc(S(N)(=O)=O)cc1,-0.5
COc1ccc(C2CC(=O)C3=C(C2)NC(C)=C(C#N)C3c2ccc(Br)cc2)cc1 (configuration not stated),0.83
Cc1cc(=O)[nH]c(N/N=C/c2ccccc2O)n1,0.27
CC1=CC(C)(C)N(S(=O)(=O)c2ccc(F)cc2)c2ccc(C)cc21,-0.75
CC1CN(C(=O)C2c3ccccc3Oc3ccccc32)CC(C)O1 (configuration not stated),2
SMILES,Dicer processing
O=C(NCc1cccs1)c1nn2c(C(F)(F)F)cc(-c3cccs3)nc2c1Cl,0.11
O=C(NCC1CC1)Nc1ccc2c(c1)CCO2,1
O=C(CCCN1CCN2CCCCC2C1)c1ccc(F)cc1 (configuration not stated),-0.38
Cn1c(-c2ccc(-c3nc4ccccc4[nH]3)cc2)nc2cc(N)ccc21,4.7*
COCCOC(=O)c1c(C)oc2ccc(OCC(=O)c3ccc(Br)cc3)cc12,-0.46
Oc1ccccc1N=Nc1c(O)ccc2ccccc12,10
CCOC(=O)c1cnc(SCC(=O)c2cccc([N+](=O)[O-])c2)nc1N,-0.38
O=C1C(=O)N(CCCn2ccnc2)C(c2ccncc2)/C1=C(\O)c1ccccc1 (configuration not stated),2.4
Cc1c(S(=O)(=O)Nc2ccc3c(c2)OCCO3)sc2ccc(Cl)cc12,0.83
COc1cc(Cl)c(NC(=O)c2c(C)noc2C)c(OC)c1,-0.88
COC(=O)c1ccc(NC2SC(=O)N(c3ccccc3)C2=O)cc1 (configuration not stated),0.49
